Laboratory results reported in PubChem BioAssay (EPA / NIEHS).
Where “and” joins values, the source holds several entries; their conditions need not be identical. Equal values may be shown once. Some compounds were tested as several samples or in several runs, with calls that do not always agree. Calls of active or inactive are those of the source. The calls were made as follows: active = hit-call score of the fitted dose curve at least 0.9, where 1 is the maximum; inactive = score below 0.9.

Test: BSK_3C_uPAR: BioMAP Diversity Plus: 3C Assay for Urokinase-type plasminogen activator receptor (uPAR) Biomarker Activity (AID 2282998)
Details: BioMAP 3C HUVEC, uPAR biomarker ELISA; actives raise or lower the signal
Method: BSK_3C is a cell-based, multiplexed-readout assay that uses umbilical vein endothelium, a human vascular primary cell, with measurements taken at 24 hours after chemical dosing in a 96-well plate.BSK_3CAR is an assay component measured in the BSK_3C assay. It measures uPAR antibody related to regulation of gene expression using ELISA technology.Data from the assay component BSK_3CAR was analyzed into 1 assay endpoint. This assay endpoint, BSK_3CAR, was analyzed with bidirectional fitting relative to DMSO as the negative control and baseline of activity. Using a type of binding reporter, gain or loss-of-signal activity can be used to understand changes in the signaling as they relate to the gene PLAUR. Furthermore, this assay endpoint can be referred to as a primary readout, because this assay has produced multiple assay endpoints where this one serves a signaling function. To generalize the intended target to other relatable targets, this assay endpoint is annotated to the cytokine intended target family, where the subfamily is plasmogen activator.
The levels of cell surface (or secreted, indicated by the prefix "s") biomarker endpoints were measured by ELISA. Overt cytotoxicity to cells in confluent adherent cultures (all systems other than the BT system) was assessed by measuring total protein levels using sulforhodamine B (SRB) staining in parallel cultures at the time of biomarker measurements, indicated as SRB endpoints. For proliferation assays for adherent cell types, individual cell types are cultured at sub-confluence and relative cell numbers quantified by SRB staining at time points optimized for each system (48 h: 3C and CASM3C systems; 72 h: BT and HDF3CGF systems; 96 h: SAg system). SRB was performed by staining cells with 0.1% SRB after fixation with 10% TCA and reading wells at 560 nm.Viability and proliferation of PBMC (T cells) was quantified by Alamar Blue reduction for the SAg and BT systems. For PBMC viability (referred to as PBMC Cytotoxicity within the assay endpoint names), cells were plated (75,000/well in a 96-well plate) and then chemical samples added for 1 h before addition of activators, SEB and TSST-1 (20 ng/mL final concentration each). Cells were incubated for 90 h. Then, Alamar Blue (20 uL/well) (Invitrogen, Cat DAL1100) was added for 6 h, and the plates were read with a fluorescence microplate reader at 546/580 nm (excitation/emission). For PBMC proliferation, cells were plated and activated as above but incubated for only 16 h prior to addition of Alamar Blue. Plates were read after 6 h.

Structure (SMILES) | outcome | AC50
O=C(O)C(F)(F)C(F)(F)C(F)(F)OC(F)(F)F | inactive | –
CCN=C1C=CC(=C(c2ccc(N(CC)CC)cc2)c2ccc(N(CC)CC)cc2)c2ccccc21 | – | 3.95 µM (active) and 1.39 µM (active)
Nc1cc([N+](=O)[O-])cc(Cl)c1O | inactive | –
O=C(Cl)C(F)(F)C(F)(F)C(F)(F)C(F)(F)C(F)(F)C(F)(F)F | inactive | –
O=C(O)CCC(F)(F)C(F)(F)C(F)(F)F | inactive | –
CCN(CCO)S(=O)(=O)C(F)(F)C(F)(F)C(F)(F)C(F)(F)C(F)(F)C(F)(F)C(F)(F)C(F)(F)F | inactive | 8.1 µM (active)
OCC(F)(F)C(F)(F)C(F)(F)C(F)(F)C(F)(F)C(F)(F)C(F)(F)C(F)(F)CO | inactive | 7.66 µM (active)
O=C(O)C(F)(F)C(F)(F)C(F)(F)C(F)(F)C(F)(F)C(F)(F)C(F)F | inactive | –
NC(=O)C(F)(F)C(F)(F)C(F)(F)C(F)F | inactive | –
NS(=O)(=O)C(F)(F)C(F)(F)C(F)(F)C(F)(F)C(F)(F)C(F)(F)F | inactive | 19.6 µM (active)
O=C(O)C(F)(F)C(F)(F)C(F)(F)OC(F)(C(F)(F)F)C(F)(F)F | inactive | –
C=C(C)C(=O)OCC(F)(F)C(F)(F)C(F)(F)C(F)F | inactive | –
OCC(F)(F)C(F)(F)C(F)(F)CO | inactive | –
FC(F)(F)C(F)(F)C(F)(F)C(F)(F)C(F)(F)C(F)(F)C(F)(F)CCI | inactive | –
C[C@]12CC[C@H]3C(=CCc4cc(O)ccc43)[C@@H]1CCC2=O | inactive | –
NC(=O)C(F)(F)C(F)(F)C(F)(F)F | inactive | –
O=S(=O)(OCC(F)(F)F)C(F)(F)C(F)(F)C(F)(F)C(F)(F)F | inactive | 38.5 µM (active)
O=C1C=CC(=O)N1c1ccc(Cc2ccc(N3C(=O)C=CC3=O)cc2)cc1 | – | 5.81 µM (active)

Structure (SMILES) | outcome | AC50
CCN(CC)c1ccc(C=O)cc1 | inactive | –
Brc1nc2ccccc2s1 | inactive | –
CCOC(C=C(C)CCC=C(C)C)OCC | – | 31.3 µM (active)
CC1=CC2C3C=CC(C3)C2C1C (stereo not given) | inactive | –
Cc1cc(C)c(O)c(C(C)(C)C)c1 | – | 29.2 µM (active)
O=S(=O)(Cl)C(F)(F)C(F)(F)C(F)(F)C(F)(F)C(F)(F)C(F)(F)C(F)(F)C(F)(F)F | – | 45.8 µM (active) and 47.4 µM (active)
CCN(CC)c1ccc(N=Nc2ccccc2)cc1 | – | 20 µM (active)
NCC(F)(F)C(F)(F)C(F)(F)C(F)(F)C(F)(F)C(F)(F)F | inactive | –
CO[Si](C)(CCC(F)(F)C(F)(F)C(F)(F)C(F)(F)C(F)(F)C(F)(F)F)OC | inactive | –
FC(F)(F)C(F)(F)C(F)(F)CC1CO1 (stereo not given) | inactive | –
C=CC(=O)OCC(F)(F)C(F)(F)C(F)(F)COC(=O)C=C | – | 30 µM (active) and 48.5 µM (active)
COC(F)(C(F)F)C(F)(F)F (stereo not given) | inactive | –
O=C(O)C(F)(F)OC(F)(F)C(F)(F)OC(F)(F)C(F)(F)OC(F)(F)F | inactive | –
O=C=Nc1cccc2c(N=C=O)cccc12 | inactive | –
Cc1ccc(S(=O)(=O)C(I)I)cc1 | – | 1.45 µM (active)
OCC(O)CC(F)(F)C(F)(F)C(F)(F)C(F)(F)C(F)(F)C(F)(F)C(F)(F)C(F)(F)F (stereo not given) | inactive | –
C[Si](Cl)(Cl)CCC(F)(F)C(F)(F)C(F)(F)C(F)(F)C(F)(F)C(F)(F)F | inactive | –
O=C(F)C1(F)C(F)(F)C(F)(F)C(F)(F)C(F)(F)C1(F)F | inactive | –
